In assay [1] the target is Progesterone receptor (Homo sapiens) (UniProt P06401). Put plainly: qHTS assay to identify small molecule agonists of the progesterone receptor (PR) signaling pathway (AID 1346784; calls by dose curve; also: nearly all actives have a fitted effect of over 30% in size). Put shortly: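 Agonist qHTS: compounds pinned onto 3,000 PR-UAS-bla HEK 293T cells per well in charcoal-stripped serum medium, 16hr at 37C, then beta-lactamase activity measured by LiveBLAzer FRET fluorescence after 2 hours at room temperature.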
Progesterone receptor (Homo sapiens), sequence (P06401 whole entry, looked up): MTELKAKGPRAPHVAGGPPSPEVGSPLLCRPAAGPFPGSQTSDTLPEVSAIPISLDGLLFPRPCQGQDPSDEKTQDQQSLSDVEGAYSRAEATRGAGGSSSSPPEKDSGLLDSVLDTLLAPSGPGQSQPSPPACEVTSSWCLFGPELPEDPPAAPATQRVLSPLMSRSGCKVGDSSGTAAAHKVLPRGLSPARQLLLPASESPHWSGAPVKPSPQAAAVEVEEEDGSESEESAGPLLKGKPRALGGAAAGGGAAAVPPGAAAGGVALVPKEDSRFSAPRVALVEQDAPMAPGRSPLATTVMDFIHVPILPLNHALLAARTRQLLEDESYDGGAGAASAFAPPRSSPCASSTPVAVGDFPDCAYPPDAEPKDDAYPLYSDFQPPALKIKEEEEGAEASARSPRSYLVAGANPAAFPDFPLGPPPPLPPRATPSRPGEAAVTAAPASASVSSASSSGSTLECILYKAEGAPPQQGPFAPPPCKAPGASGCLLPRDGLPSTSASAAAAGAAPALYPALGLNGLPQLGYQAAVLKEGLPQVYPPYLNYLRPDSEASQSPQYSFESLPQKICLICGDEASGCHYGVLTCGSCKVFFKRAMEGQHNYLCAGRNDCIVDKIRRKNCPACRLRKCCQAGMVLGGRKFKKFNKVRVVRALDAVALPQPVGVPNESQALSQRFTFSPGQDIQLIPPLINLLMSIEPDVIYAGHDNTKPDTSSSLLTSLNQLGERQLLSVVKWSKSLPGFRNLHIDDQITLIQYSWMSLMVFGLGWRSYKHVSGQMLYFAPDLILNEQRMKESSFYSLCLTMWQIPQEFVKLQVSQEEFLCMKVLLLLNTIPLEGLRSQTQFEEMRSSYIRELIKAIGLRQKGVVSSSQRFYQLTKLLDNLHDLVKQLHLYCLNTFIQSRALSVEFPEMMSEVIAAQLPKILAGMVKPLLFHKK
In general terms: qHTS replaces the single test concentration by a dilution series.

The target is the same in assay [2]. Put plainly: qHTS assay to identify small molecule antagonists of the progesterone receptor (PR) signaling pathway (AID 1346795; active = well fitted inhibition curve with a large enough effect in the signal ratio in the repeat runs, not every such curve was filed as active; the % refers to the signal ratio). The essentials:
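Antagonist mode with agonist R5020 at 1 nM final and 16 hr incubation at 37C. Reporter was beta-lactamase driven by UAS in HEK293T (PR-UAS-bla), 2% charcoal-stripped serum; signal from LiveBLAzer FRET substrate, 2 hr at room temperature.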

A short description of assay [3]: qHTS assay to identify small molecule antagonists of the progesterone receptor (PR) signaling pathway - cell viability counter screen (AID 1346798). Also: series mostly up to about 92 µM; nearly all actives have a fitted effect of over 50% in size. The essentials:
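Cytotoxicity read as CellTiter-Glo luminescence (30 min, room temperature) in the same wells as the beta-lactamase readout. HEK293T PR-UAS-bla cells in charcoal-stripped 2% FBS received compound and R5020, then 16 h at 37C, 5% CO2.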

The nature of assay [4]: qHTS assay to identify small molecule agonists of the progesterone receptor (PR) signaling pathway - cell viability counter screen (AID 1346799; calls by dose curve; also: nearly all actives have a fitted effect of over 45% in size). Put shortly: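 Cytotoxicity measured by CellTiter-Glo luminescence (30 min, RT) in the same wells as the PR beta-lactamase agonist read. Those HEK293T cells had 16 h compound treatment at 37 C in 2% charcoal-stripped FBS medium.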

A short description of assay [5]: qHTS assay to identify small molecule antagonists of the TGF-beta/Smad signaling pathway - cell viability counter screen (AID 1346824). Also: nearly all actives have a fitted effect of over 50% in size. Put shortly: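 SBE-bla HEK 293T cells were plated overnight at 37 C, then given compounds in DMSO plus TGF-beta1 (added as 0.25 ng/mL solution) for 5 hr. After the bla read, CellTiter-Glo was added to the same wells and luminescence read after 30 min at room temperature.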

Assay [6] can be described thus: qHTS assay to identify small molecule agonists of the TGF-beta/Smad signaling pathway - cell viability counter screen (AID 1346829). Also: top concentration of the series differs between compounds; nearly all actives have a fitted effect of over 45% in size. Put shortly:
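After overnight seating at 37 C and 5% CO2, reporter cells got compounds for 5 hr and FRET substrate for 2 hr; cell viability then came from CellTiter-Glo luminescence.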

Assay [7] in a line: qHTS assay to identify small molecule agonists of the TGF-beta/Smad signaling pathway (AID 1346859; active = well fitted activation curve with a large enough effect in the signal ratio in the repeat runs, not every such curve was filed as active; the % refers to the signal ratio; also: series mostly up to about 77 µM). The essentials: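 Fluorescence (ex 405 nm; em 460 and 530 nm) was read 2 h after LiveBLAzer FRET substrate at RT. The preceding compound treatment of overnight-plated SBE-bla HEK293T cells lasted 5 h at 37 C.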
The target of assay [8] is Thyrotropin-releasing hormone receptor (Homo sapiens) (UniProt P34981). Briefly: qHTS assay to identify small molecule agonists of the thyrotropin-releasing hormone receptor (TRHR) signaling pathway (AID 1346891; calls by dose curve; also: potency is read from the fitted curve at half-maximal effect; as to activation: series mostly up to about 58 µM). Put shortly:
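Agonist-mode intracellular calcium readout: kinetic fluorescence over 3 min at 1 s intervals after compound addition to TRHR-HEK293 cells (18 h seeded, 2 h dye-loaded at 37 C). Fifteen concentrations, triplicates.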

Assay [9] in a line: Human pregnane X receptor (PXR) small molecule agonists, qHTS cell viability counter screen (AID 1346977). Also: nearly all actives have a fitted effect of over 50% in size. The essentials:
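Same-well viability read: CellTiter-Fluor added after 23 hr compound exposure, fluorescence measured 1 hr later. Cells were PXR-Luc HepG2 seeded at 2,000/well in 5% charcoal-stripped FBS medium, rested 5 hr before dosing at 37 C.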

Assay [10] in a line: Caspase-3/7 induction in HepG2 cells by small molecules, qHTS assay (AID 1346978). Also: nearly all actives have a fitted effect of over 15% in size. The essentials: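 Wild-type HepG2 cells (2,000/well) were settled 5 h at 37 C, 5% CO2, then exposed to compounds in DMSO for 17 h. Caspase-3/7 activity was read by luminescence 30 min after adding Caspase-Glo 3/7 reagent at room temperature.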
A short description of assay [11]: Caspase-3/7 induction in CHO-K1 cells by small molecules, qHTS cell viability counter screen (AID 1346979). Also: nearly all actives have a fitted effect of over 35% in size. Also: potency is read from the fitted curve at half-maximal effect. The essentials: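 Cytotoxicity counter screen: CellTiter-Fluor added to compound-treated wild-type CHO-K1 cells at 16 h (37C, 5% CO2), fluorescence measured 1 h later; same wells as caspase-3/7 measurement.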
Assay [12] in a line: Caspase-3/7 induction in CHO-K1 cells by small molecules, qHTS assay (AID 1346980). Also: nearly all actives have a fitted effect of over 15% in size. The essentials:
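Wild-type cells were seeded at 1,500 per well and settled 5 hr at 37 C, 5% CO2, then exposed to DMSO-dissolved compounds for 17 hr. Caspase-Glo 3/7 reagent was added, and luminescence was read after 30min at room temperature.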

Assay [13] concerns the target Nuclear receptor subfamily 1 group I member 2 (Homo sapiens) (UniProt O75469). Put plainly: Human pregnane X receptor (PXR) small molecule agonists, qHTS assay (AID 1346982). Also: nearly all actives have a fitted effect of over 35% in size. Put shortly: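 Luminescence (ONE-Glo, 30 min RT) after 24 hr compound exposure of PXR-Luc HepG2 cells; cells rested 5 hr post-plating in 5% charcoal-stripped FBS medium.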
In assay [14] the target is Cytochrome P450 2D6 (Homo sapiens) (UniProt P10635). Briefly: Cytochrome P450 Family 2 Subfamily D Member 6 (CYP2D6) small molecule antagonists: luciferase reporter qHTS assay (AID 1671196). Also: nearly all actives have a fitted effect of over 50% in size. Also: potency is read from the fitted curve at half-maximal effect. The essentials: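 Inhibition of CYP2D6 was gauged by loss of luminescence, since light produced tracks the luciferin generated from a proluciferin substrate. A 10 min room-temperature preincubation preceded 1 h NADPH-supported turnover.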
Cytochrome P450 2D6 (Homo sapiens), sequence (P10635 whole entry, looked up): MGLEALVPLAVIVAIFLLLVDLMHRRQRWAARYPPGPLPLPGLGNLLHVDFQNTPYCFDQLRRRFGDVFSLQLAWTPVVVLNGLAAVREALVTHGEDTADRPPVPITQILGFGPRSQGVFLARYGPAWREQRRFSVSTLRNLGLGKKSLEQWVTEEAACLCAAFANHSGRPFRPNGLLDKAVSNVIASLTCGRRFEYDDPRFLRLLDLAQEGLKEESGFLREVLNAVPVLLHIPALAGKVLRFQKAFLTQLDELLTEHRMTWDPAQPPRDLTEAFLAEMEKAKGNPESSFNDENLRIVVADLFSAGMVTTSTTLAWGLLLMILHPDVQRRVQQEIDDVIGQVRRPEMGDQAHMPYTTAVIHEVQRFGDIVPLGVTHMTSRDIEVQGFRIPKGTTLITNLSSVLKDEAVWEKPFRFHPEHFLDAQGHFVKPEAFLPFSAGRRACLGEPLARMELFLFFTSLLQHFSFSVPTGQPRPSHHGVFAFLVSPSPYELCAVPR
On the technique in general: In a reporter assay the amount or activity of a reporter protein is the signal.

Assay [15] is described as follows: Caspase-3/7 induction in HepG2 cells by small molecules, qHTS cell viability counter screen (AID 1346981). Also: series mostly up to about 92 µM; nearly all actives have a fitted effect of over 30% in size. The essentials: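 Counter screen for cytotoxicity: HepG2 exposed 16 hr to compounds, then CellTiter-Fluor viability signal (fluorescence, 1 hr reagent incubation).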
Assay [16] concerns the target Nuclear receptor subfamily 1 group I member 2 (Rattus norvegicus) (UniProt Q9R1A7). Briefly: Rat pregnane X receptor (rPXR) activation by small molecules, qHTS assay (AID 1346983). Also: nearly all actives have a fitted effect of over 20% in size. The note with it: rPXR luciferase reporter cells, One-Glo luminescence, 24 h; max activation: active compounds read high. The essentials:
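Cell-based rPXR luciferase reporter assay, 2,000 cells per well, rested 5hr at 37 C before compound addition in DMSO, then 24 hr at 37 C. One-Glo reagent was added and luminescence read after 30 min at room temperature.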

For assay [17], the target named is Nuclear receptor subfamily 1 group I member 2 (Homo sapiens) (UniProt O75469). Put plainly: CYP3A4 induction through human pregnane X receptor (PXR) by small molecules, qHTS assay (AID 1346984). Also: nearly all actives have a fitted effect of over 40% in size. The essentials:
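DPX-2 reporter cells; 24h cpd, 37C; Luciferin-IPA 3uM final x3h; One-Glo 30 min RT; lumi read.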

The target is the same in assay [18]. Put plainly: Human pregnane X receptor (PXR) activation by small molecules, qHTS assay (AID 1346985). Also: nearly all actives have a fitted effect of over 40% in size. Put shortly: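 DPX-2 cells (HepG2 co-transfected with a PXR response element and a CYP3A4-promoter luciferase construct) were seeded at 2,000 per well, rested 5 hr at 37C, then exposed to DMSO-dissolved compounds for 24 hr. Activation was read as luciferase luminescence.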

Assay [19] concerns the target Thyrotropin-releasing hormone receptor (Homo sapiens) (UniProt P34981). Put plainly: qHTS assay to identify small molecule antagonists of the thyrotropin-releasing hormone receptor (TRHR) signaling pathway (AID 1346877; active = well fitted inhibition curve with a large enough effect in the repeat runs, not every such curve was filed as active; also: series mostly up to about 51 µM). The essentials: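 In this cell-based calcium flux format, HEK293 cells expressing TRHR received test compound for 5 min before the agonist TRH (1 nM final). Dye loading lasted 2 h at 37 °C.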

The target of assay [20] is Cytochrome P450 2C19 (Homo sapiens) (UniProt P33261). Briefly: Cytochrome P450 Family 2 Subfamily C Member 19 (CYP2C19) small molecule antagonists: luciferase reporter qHTS assay (AID 1671197). Also: nearly all actives have a fitted effect of over 65% in size. Also: potency is read from the fitted curve at half-maximal effect. The essentials:
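Inhibition of CYP2C19 was scored from loss of luminescence in a P450-Glo proluciferin substrate assay, NADPH-started and run 1 h at 37C, with ketoconazole as positive control.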

Values without a mark were called inactive. Inconclusive results are not listed. Active and inactive are the calls of the source. Unless noted, calls follow the shape of the dose curve; as a rule, active = well fitted curve in the direction sought with a large enough effect in the repeat runs; inconclusive = weak or mixed curves; inactive = no such curve, though single readings can be large; an effect the other way counts as inactive or inconclusive.
% is scaled to controls: 0 for no effect and ±100 for the full control effect.

Thyrotropin-releasing hormone receptor (Homo sapiens), sequence (P34981 whole entry, looked up): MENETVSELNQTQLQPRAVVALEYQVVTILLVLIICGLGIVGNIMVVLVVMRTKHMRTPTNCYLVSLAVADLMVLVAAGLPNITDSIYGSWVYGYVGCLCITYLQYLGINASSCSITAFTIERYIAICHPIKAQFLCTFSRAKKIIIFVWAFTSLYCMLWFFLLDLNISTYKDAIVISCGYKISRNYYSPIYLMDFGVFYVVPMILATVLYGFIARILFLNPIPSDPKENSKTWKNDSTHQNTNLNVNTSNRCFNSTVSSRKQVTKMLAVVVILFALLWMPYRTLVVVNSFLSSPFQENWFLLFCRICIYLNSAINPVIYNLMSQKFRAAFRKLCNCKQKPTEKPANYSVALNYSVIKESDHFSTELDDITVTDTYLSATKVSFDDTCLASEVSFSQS
Cytochrome P450 2C19 (Homo sapiens), sequence (P33261 whole entry, looked up): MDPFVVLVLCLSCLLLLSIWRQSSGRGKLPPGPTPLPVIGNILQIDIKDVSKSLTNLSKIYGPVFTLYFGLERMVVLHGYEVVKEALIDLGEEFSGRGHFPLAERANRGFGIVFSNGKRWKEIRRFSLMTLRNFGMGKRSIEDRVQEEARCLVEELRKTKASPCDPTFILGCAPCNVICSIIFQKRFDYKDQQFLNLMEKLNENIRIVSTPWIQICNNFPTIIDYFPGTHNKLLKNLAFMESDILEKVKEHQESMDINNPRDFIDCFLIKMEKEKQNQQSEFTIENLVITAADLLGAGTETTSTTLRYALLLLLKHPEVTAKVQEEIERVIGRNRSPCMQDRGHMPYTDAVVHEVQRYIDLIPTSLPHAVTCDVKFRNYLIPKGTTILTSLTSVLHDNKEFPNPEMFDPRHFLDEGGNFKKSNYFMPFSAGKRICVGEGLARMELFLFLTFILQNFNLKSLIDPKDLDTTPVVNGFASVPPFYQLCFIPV
Nuclear receptor subfamily 1 group I member 2 (Homo sapiens), sequence (O75469 whole entry, looked up): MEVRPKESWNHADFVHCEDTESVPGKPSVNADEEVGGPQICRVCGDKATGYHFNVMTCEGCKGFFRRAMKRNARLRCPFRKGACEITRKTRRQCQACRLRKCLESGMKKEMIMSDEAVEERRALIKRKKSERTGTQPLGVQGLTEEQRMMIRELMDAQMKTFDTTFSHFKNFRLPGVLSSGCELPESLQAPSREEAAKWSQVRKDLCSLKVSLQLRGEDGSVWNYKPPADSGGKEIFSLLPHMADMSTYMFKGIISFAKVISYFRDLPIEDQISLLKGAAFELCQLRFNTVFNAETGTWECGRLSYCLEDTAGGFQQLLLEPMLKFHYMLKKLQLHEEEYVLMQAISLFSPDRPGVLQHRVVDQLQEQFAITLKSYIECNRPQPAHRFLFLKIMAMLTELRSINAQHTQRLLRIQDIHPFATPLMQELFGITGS
Nuclear receptor subfamily 1 group I member 2 (Rattus norvegicus), sequence (Q9R1A7 whole entry, looked up): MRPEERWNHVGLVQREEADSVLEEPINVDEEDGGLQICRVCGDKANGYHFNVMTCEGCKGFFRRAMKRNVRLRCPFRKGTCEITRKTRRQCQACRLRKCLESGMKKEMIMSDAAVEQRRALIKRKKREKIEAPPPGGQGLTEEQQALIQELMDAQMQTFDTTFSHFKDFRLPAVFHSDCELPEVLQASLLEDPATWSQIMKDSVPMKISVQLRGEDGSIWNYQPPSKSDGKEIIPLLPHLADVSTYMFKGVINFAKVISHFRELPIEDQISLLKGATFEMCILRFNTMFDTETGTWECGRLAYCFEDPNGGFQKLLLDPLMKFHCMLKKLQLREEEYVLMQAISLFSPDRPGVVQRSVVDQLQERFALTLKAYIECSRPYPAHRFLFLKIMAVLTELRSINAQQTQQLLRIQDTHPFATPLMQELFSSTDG

Regarding `COCCOC[C@H](CC1(C(=O)NC2CCC(C(=O)O)CC2)CCCC1)C(=O)Oc1ccc2c(c1)CCC2` (stereo partly specified), the Potency result in assay [1], in assay [2], in assay [3], in [4], in [9] and in assay [13] was “inactive” each time. Besides, the Potency result in assay [14] is “inactive”. In addition, the compound was classed as inactive in assay [5], in assay [6], in assay [7], in [10] and in assay [12]. In addition, the Potency was 11 µM (active) in assay [8] and 54.5 µM (active) in assay [11].

As to `CC(C)NNC(=O)c1ccncc1`, the Potency result in [1], in assay [2], in assay [3], in assay [4], in assay [9] and in assay [11] was “inactive” in each case. The Potency result in assay [15], in assay [13], in assay [17] and in assay [18] was “inactive” in each case. The result in assay [5], in assay [6], in assay [7], in assay [10] and in assay [12] was inactive. In addition, in assay [16], the max activation is -0.682%.

As for `Nc1ccncc1N`, the Potency entry in assay [1], in assay [2], in assay [3], in [4], in [9] and in [11] was “inactive” in each case. Further, the Potency result in assay [15], in assay [13], in assay [17], in [18] and in assay [20] was “inactive” in each case. In addition, the compound was called inactive in [5], in [6], in assay [7], in [19] and in assay [12]. Also, the max activation in assay [16] is -0.418%.

Regarding `CCOC(=O)C(=O)CCCCCCl`, the Potency result in assay [1], in [2], in [3], in assay [4], in [8] and in assay [9] was “inactive” throughout. Moreover, the Potency entry in assay [11], in [15] and in assay [13] was “inactive” in each case. The call in assay [5], in [6], in assay [7], in assay [19] and in assay [12] was inactive. Further, the Potency in assay [14] was 38.9 µM (active); in assay [20], 17.4 µM (active).

In the case of `O=C(O)CCCC[P+](c1ccccc1)(c1ccccc1)c1ccccc1`, the Potency entry in [1], in [2], in assay [3], in assay [4], in assay [9] and in assay [11] was “inactive” each time. Moreover, the Potency result in [15], in assay [13] and in assay [20] was “inactive” each time. Further, the call in assay [5], in assay [6], in assay [7], in assay [10] and in assay [12] was inactive.

Take `CC(C(=O)O)c1cccc(Oc2ccccc2)c1` (stereo unspecified): the Potency entry in assay [1], in assay [2], in [3], in assay [4], in assay [9] and in assay [15] was “inactive” in each case. Besides, the Potency result in assay [14] and in assay [20] was “inactive” in each case. Moreover, the outcome in assay [5], in assay [6], in [7], in assay [19] and in assay [10] was inactive. The max activation in assay [16] is -0.273%.

With `CC1(C)[C@@H]2CC[C@@]1(C)[C@H](O)C2`, the Potency entry in assay [1], in assay [2], in [3], in assay [4], in assay [8] and in [9] was “inactive” throughout. For the same compound, the Potency entry in [11], in [15], in [13] and in [20] was “inactive” each time. The compound was called inactive in assay [5], in [6], in assay [7], in assay [19] and in assay [12].

Regarding `CN1C(C)(C)CC(O)CC1(C)C`, the Potency result in assay [1], in assay [2], in assay [3], in assay [4], in assay [9] and in [11] was “inactive” throughout. For the same compound, the Potency result in assay [15], in assay [13], in [14] and in [20] was “inactive” in each case. Besides, the result in assay [5], in assay [6], in [7], in assay [10] and in assay [12] was inactive.

For the origin of these results see PubChem BioAssay (Tox21).
